Mtb bLac sens: beta-lactam sensitization of Mtb H37Rv. M. tuberculosis H37Rv growth with meropenem, percent inhibition. inhibition, % at 25 µM. 0.27% of 330,000 active. AID 434955; call rule not given here;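 also: growth measured after seven days incubation then overnight dye step; 0% = bacteria only wells and 100% = bacteria with antibiotic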
RecA splice inh: blocks M. tuberculosis RecA intein splicing; P9WHJ3; cell-free RecA intein splicing, fluorescence; inhibition, % (concentration not given with the values); 0.75% of 290,000 active; in the data active = inhibition above about 30%; inconclusive = no clear call, values can overlap the other calls;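 also: 0% = vehicle wells and 100% = reference inhibitor control wells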
Target sequence (P9WHJ3 whole entry, looked up, canonical isoform): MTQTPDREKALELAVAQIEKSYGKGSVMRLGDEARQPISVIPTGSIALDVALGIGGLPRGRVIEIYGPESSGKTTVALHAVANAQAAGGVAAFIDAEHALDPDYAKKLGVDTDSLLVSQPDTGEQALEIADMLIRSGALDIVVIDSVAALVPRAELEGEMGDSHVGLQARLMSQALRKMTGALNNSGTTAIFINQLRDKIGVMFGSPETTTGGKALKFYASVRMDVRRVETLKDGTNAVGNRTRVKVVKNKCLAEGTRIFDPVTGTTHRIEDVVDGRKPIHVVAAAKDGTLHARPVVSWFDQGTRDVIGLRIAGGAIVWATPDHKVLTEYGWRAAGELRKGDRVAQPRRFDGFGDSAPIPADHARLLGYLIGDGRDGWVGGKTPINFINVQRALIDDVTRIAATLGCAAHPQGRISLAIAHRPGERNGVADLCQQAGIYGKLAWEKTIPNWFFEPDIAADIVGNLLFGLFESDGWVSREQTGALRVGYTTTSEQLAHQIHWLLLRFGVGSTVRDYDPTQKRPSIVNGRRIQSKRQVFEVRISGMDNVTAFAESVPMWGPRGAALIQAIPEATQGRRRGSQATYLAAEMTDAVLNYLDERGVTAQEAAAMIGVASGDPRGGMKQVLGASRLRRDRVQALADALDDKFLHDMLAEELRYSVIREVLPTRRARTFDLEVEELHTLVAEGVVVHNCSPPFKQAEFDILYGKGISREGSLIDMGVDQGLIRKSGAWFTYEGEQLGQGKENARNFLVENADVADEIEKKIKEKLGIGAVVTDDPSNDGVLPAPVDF
FBA Mtb inh: inhibits M. tuberculosis FBA enzyme; P9WQA3; 2.3% of 360,000 active; inhibition, % at 1 µM; purified M. tuberculosis FBA, fluorescence read-out; AID 588726; in the data active = inhibition above about 27%;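 also: 0% = vehicle and 100% = reference inhibitor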
CCHF vOTU inh: blocks the CCHF virus ovarian tumor domain protease; CCHFV vOTU protease, Pep-AMC fluorescence; inhibition, % at 11.5 µM; 0.55% of 370,000 active; AID 651958; also: 0% = vehicle wells with enzyme and 100% = no enzyme wells
GDH-TPI inh: GDH-TPI coupled enzyme inhibition counter-screen; GDH-TPI coupled enzyme counterscreen, NADH absorbance; inhibition, % at 4.8 µM; 1.2% of 360,000 active;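 also: 0% = DMSO wells and 100% = wells lacking the enzyme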
Starred values were filed as active, the others as inactive. Shown are actives, neighbours in structure and some others; about 4.2% of the full set was active somewhere. Rule as the data show it, unless noted: active = inhibition above about 30%; inactive = the rest.

O=C(Nc1ccc(S(=O)(=O)Nc2cnc3ccccc3n2)cc1)c1ccc([N+](=O)[O-])cc1Cl was read as Mtb bLac sens -8.7, RecA splice inh 0.5, FBA Mtb inh -0.5, CCHF vOTU inh 0.4 and GDH-TPI inh 23.8.
For N#CC1=C(N)Oc2n[nH]c(-c3ccccc3)c2C12C(=O)Nc1ccccc12 (configuration not stated) the results were Mtb bLac sens 5.3, RecA splice inh 29.5, FBA Mtb inh -1.2, CCHF vOTU inh 7.7 and GDH-TPI inh 8.9.
For COc1ccccc1NC(=O)C(=O)NCCC1CCCCN1S(=O)(=O)c1ccc(F)cc1 (configuration not stated) the results were Mtb bLac sens -7.3, RecA splice inh 3.0, FBA Mtb inh -3.0, CCHF vOTU inh -1.8 and GDH-TPI inh -0.7.
CCCCNC(=O)C[C@H]1C[C@@]2(C(=O)OC)C(=C[C@H](C(C)(C)C)O[C@@H]2C)N(Cc2ccco2)C1=O was read as CCHF vOTU inh 15.1.
Screening O=C(Cc1nc2ccccc2s1)c1ccc(O)cc1O returned Mtb bLac sens -7.9 and RecA splice inh 1.7.
For COc1cc(/C=N/N(C)c2ccccc2)cc(Cl)c1O the results were Mtb bLac sens 96.3, RecA splice inh 4.6, FBA Mtb inh -4.1, CCHF vOTU inh 3.8 and GDH-TPI inh 40.5*.
Screening CCN(CC)c1ccc(/C=N/NC(=O)c2cc3ccccc3[nH]2)cc1 returned Mtb bLac sens 5.3, RecA splice inh 0.6, FBA Mtb inh 9.6, CCHF vOTU inh -10.8 and GDH-TPI inh 32.5*.
Screening Cc1ccc(S(=O)(=O)N[C@@H](CCCCN)C(=O)CCl)cc1 returned Mtb bLac sens 1.2, RecA splice inh 50.4*, FBA Mtb inh -0.2, CCHF vOTU inh 1.6 and GDH-TPI inh 8.2.
For CCCCCCCCCCn1c2c(c(=N)c3c1CCC3)CCC2 the results were Mtb bLac sens 100.1, RecA splice inh 31.7*, FBA Mtb inh 1.7, CCHF vOTU inh 13.8 and GDH-TPI inh 0.3.
For CCS(=O)(=O)Nc1ccc(C(=O)CC2(O)C(=O)Nc3ccccc32)cc1 (configuration not stated) the results were Mtb bLac sens inconclusive, RecA splice inh -3.4, FBA Mtb inh -2.4, CCHF vOTU inh 14.0 and GDH-TPI inh 38.6*.
Screening C/C=C/c1ccc([C@@H]2[C@H](CO)N(S(C)(=O)=O)[C@H]2CN(C)C(=O)CC)cc1 returned CCHF vOTU inh -4.5.
`Cc1ccc(-c2cc3c(nn2)-c2ccccc2C3=O)cc1` gave Mtb bLac sens 58.6, RecA splice inh 12.2, FBA Mtb inh -1.3, CCHF vOTU inh 25.3 and GDH-TPI inh 21.5.
Screening CCCc1cc(=O)oc2c3c(cc(OCC(=O)N[C@@H](CSC)C(=O)O)c12)OC(C)(C)CC3 returned Mtb bLac sens -4.0, RecA splice inh 0.8, FBA Mtb inh active, CCHF vOTU inh -147.8 and GDH-TPI inh 20.0.
`C/C(=N\NC(=O)c1ccc(N/N=C(\C)c2ccc(O)cc2)cc1)c1ccc(O)cc1` gave Mtb bLac sens 12.8, RecA splice inh -0.8, FBA Mtb inh 2.3, CCHF vOTU inh 11.9 and GDH-TPI inh 46.1*.
Screening COC(=O)[C@H](CC(C)C)N(Cc1cn(Cc2ccccc2)nn1)S(=O)(=O)c1ccc(F)cc1Br returned CCHF vOTU inh 5.4.
COc1cc(C(=O)NCC(=O)N/N=C/c2ccco2)cc(OC)c1OC was read as Mtb bLac sens 2.4, RecA splice inh -0.7, FBA Mtb inh -2.8, CCHF vOTU inh 5.9 and GDH-TPI inh 1.7.
For CCCCc1c(C)nc2cc(-c3ccco3)[nH]n2c1=O the results were Mtb bLac sens -0.5, RecA splice inh 9.5, FBA Mtb inh 12.0, CCHF vOTU inh -0.2 and GDH-TPI inh -8.4.
COc1ccc(/C=N/NC(=O)c2ccccc2O)cc1CN1CCOCC1 was read as Mtb bLac sens 6.0, RecA splice inh -1.6, FBA Mtb inh 5.1, CCHF vOTU inh 1.5 and GDH-TPI inh 40.0*.
For CCn1nnnc1SCC(=O)c1cccc(OC)c1 the results were Mtb bLac sens -1.1, RecA splice inh -6.2, FBA Mtb inh 6.4, CCHF vOTU inh -0.1 and GDH-TPI inh 0.6.
CN1CCCN(S(=O)(=O)c2ccc3c(c2)n(C)c(=O)c(=O)n3C)CC1 was read as CCHF vOTU inh -1.5.
For CCOC(=O)Cc1nc(N2CCN(C=O)CC2)c2c(C)c(C(=O)OCC)sc2n1 the results were CCHF vOTU inh 3.7.
For CCN(CC)S(=O)(=O)c1ccc(N=Cc2c(C)c(C#N)c(=O)n(C)c2O)cc1 the results were Mtb bLac sens 7.4, RecA splice inh -3.2, FBA Mtb inh 2.8, CCHF vOTU inh 3.1 and GDH-TPI inh 37.8*.
CC1C2(C)OC(=N)C(C#N)(C(C)O2)C1(C#N)C#N (configuration not stated) was read as Mtb bLac sens -5.7, RecA splice inh -190.2, FBA Mtb inh 127.7* and GDH-TPI inh 13.1.
Screening O=C(CN1CCCC1)N/N=C/c1ccc(-c2cccc(Cl)c2)o1 returned Mtb bLac sens 72.8, RecA splice inh 4.6, FBA Mtb inh 0.5, CCHF vOTU inh 9.0 and GDH-TPI inh 31.9*.
CCN(CC)C(=O)CC[C@H]1CC[C@]2(CCCN(S(C)(=O)=O)C2)O1 was read as CCHF vOTU inh -4.1.
For CC(C)CCNC(=O)c1cnn2c(C(F)(F)F)cc(-c3ccco3)nc12 the results were Mtb bLac sens 27.9, RecA splice inh -23.9, FBA Mtb inh 8.2, CCHF vOTU inh -3.0 and GDH-TPI inh 22.3.
`CN(C)S(=O)(=O)c1ccc2c(c1)C(=NNC(N)=O)c1cc(S(=O)(=O)N(C)C)ccc1-2` gave Mtb bLac sens 7.2, RecA splice inh 0.4, FBA Mtb inh -2.8, CCHF vOTU inh -3.5 and GDH-TPI inh 17.6.
Screening CCn1ccc(C(=O)Nc2sc3c(c2C(=O)OC)CCC3)n1 returned Mtb bLac sens 73.5, RecA splice inh 0.4, FBA Mtb inh 7.5, CCHF vOTU inh -7.4 and GDH-TPI inh 9.9.
Screening Cc1cccc2nc(-c3ccco3)c(Nc3ccccc3)n12 returned Mtb bLac sens 1.5, RecA splice inh -0.3, FBA Mtb inh 120.8*, CCHF vOTU inh -106.2 and GDH-TPI inh 13.0.
For O=C(O)C1CCN(C(=O)CCN2C(=O)S/C(=C\c3ccccc3)C2=O)CC1 the results were Mtb bLac sens -2.4, RecA splice inh 0.4, FBA Mtb inh -1.7, CCHF vOTU inh -13.8 and GDH-TPI inh 34.9*.
Screening Cc1ccc(-c2ccc(/C=N/NC(=O)Cc3nnc(N)s3)o2)cc1Cl returned Mtb bLac sens 94.8, RecA splice inh 2.4, FBA Mtb inh 1.8, CCHF vOTU inh 16.8 and GDH-TPI inh 29.1.
COc1ccc(NC(=O)Nc2ccccc2C(=O)N2CCCC2)cc1OC was read as CCHF vOTU inh -2.2.
For CNCc1sccc1C the results were Mtb bLac sens -6.0, RecA splice inh -1.4, FBA Mtb inh 33.9*, CCHF vOTU inh -15.3 and GDH-TPI inh 2.8.
COc1cc(/C=N/N=C2/NC(=O)C(Cc3ccc(F)cc3)S2)ccc1O (configuration not stated) was read as Mtb bLac sens 5.0, RecA splice inh 0.5, FBA Mtb inh 3.5, CCHF vOTU inh 21.6 and GDH-TPI inh 42.0*.
For c1ccc(-c2ccc(-c3ccncn3)cc2)cc1 the results were Mtb bLac sens 5.8, RecA splice inh 1.9, FBA Mtb inh 116.6*, CCHF vOTU inh -21.5 and GDH-TPI inh -1.5.
Screening C[C@H](O)[C@@H]1CN2CCc3ccc(-c4ccc5c(c4)OCO5)cc3[C@@H]2C[C@@H]1N(C)CC1CCCCC1 returned CCHF vOTU inh -2.0.

Screening results (PubChem BioAssay)
